# How the values were obtained:
# Experiment in all cases: DAPPL (digital affinity profiling via proximity ligation, sequencing); 10 mM Tris-HCl pH 7.5, 50 mM NaCl, 1 mM DTT, 4% glycerol, room temperature, 30 min; GST-TFs on glutathione beads, 16-mer random dsDNA library, 0.1% formaldehyde crosslink after washing; high values mean tight binding
# Details in all cases: protein: recombinant; tags: N-terminal GST; dsDNA, one strand shown
# FLI1 = target: T1, FLI1 (Homo sapiens, UniProt Q01543 1-452)
# T1 sequence: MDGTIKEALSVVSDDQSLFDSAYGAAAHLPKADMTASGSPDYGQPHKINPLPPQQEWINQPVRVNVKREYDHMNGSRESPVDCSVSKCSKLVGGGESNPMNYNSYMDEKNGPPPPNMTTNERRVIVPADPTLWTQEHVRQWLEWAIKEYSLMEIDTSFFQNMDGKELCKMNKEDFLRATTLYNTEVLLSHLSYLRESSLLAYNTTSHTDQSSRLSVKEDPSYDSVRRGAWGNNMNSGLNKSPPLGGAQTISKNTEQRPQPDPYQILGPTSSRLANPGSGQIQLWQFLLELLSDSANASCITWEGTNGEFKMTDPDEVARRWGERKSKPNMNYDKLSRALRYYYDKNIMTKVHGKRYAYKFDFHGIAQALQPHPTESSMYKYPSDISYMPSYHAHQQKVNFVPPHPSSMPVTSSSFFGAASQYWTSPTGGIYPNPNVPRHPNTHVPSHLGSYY
# In short: (§1)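 Sequencing on an Illumina NextSeq500 followed washing, crosslinking with 0.1% formaldehyde, proximity ligation (BsaI/T4 ligase, 1 h, 37 °C) and PCR amplification of pools that had been incubated for 30 min at room temperature with 200 nmole of a random double-stranded 16-mer DNA library in Tris/NaCl/DTT/glycerol buffer. Each pool held DNA-barcoded human transcription factors, expressed in yeast as GST fusions and captured on glutathione beads, plus a tag-only sample. Binding signal is a hexamer's read frequency for a factor divided by its frequency in the tag-only sample.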
# ELK1 = target: T2, ELK1 (Homo sapiens, UniProt P19419 1-428)
# T2 sequence: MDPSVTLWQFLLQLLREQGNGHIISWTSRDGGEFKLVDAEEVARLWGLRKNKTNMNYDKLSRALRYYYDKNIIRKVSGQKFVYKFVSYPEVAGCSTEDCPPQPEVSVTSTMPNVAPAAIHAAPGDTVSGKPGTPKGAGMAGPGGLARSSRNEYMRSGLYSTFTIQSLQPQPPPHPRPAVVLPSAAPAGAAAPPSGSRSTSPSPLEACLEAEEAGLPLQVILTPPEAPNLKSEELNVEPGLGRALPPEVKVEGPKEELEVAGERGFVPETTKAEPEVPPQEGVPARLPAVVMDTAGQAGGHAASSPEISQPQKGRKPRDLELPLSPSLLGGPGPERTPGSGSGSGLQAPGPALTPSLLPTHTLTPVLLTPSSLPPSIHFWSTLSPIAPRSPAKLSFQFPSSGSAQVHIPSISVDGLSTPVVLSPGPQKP
# In short: as §1
# GABPA = target: T3, GABPA (Homo sapiens, UniProt Q06546 1-454)
# T3 sequence: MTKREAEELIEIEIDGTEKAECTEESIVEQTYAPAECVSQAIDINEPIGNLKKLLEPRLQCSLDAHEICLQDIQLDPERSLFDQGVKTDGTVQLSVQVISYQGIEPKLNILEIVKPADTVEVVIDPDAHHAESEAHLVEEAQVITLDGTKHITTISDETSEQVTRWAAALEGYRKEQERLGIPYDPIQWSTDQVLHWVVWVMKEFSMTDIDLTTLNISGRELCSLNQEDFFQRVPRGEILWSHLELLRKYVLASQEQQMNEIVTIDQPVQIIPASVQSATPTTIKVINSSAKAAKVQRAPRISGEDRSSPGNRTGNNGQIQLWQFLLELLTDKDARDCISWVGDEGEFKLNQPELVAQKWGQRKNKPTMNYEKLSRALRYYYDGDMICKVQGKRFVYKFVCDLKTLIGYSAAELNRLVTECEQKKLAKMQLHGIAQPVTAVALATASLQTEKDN
# In short: as §1
# ERG = target: T4, ERG (Homo sapiens, UniProt P11308 1-479)
# T4 sequence: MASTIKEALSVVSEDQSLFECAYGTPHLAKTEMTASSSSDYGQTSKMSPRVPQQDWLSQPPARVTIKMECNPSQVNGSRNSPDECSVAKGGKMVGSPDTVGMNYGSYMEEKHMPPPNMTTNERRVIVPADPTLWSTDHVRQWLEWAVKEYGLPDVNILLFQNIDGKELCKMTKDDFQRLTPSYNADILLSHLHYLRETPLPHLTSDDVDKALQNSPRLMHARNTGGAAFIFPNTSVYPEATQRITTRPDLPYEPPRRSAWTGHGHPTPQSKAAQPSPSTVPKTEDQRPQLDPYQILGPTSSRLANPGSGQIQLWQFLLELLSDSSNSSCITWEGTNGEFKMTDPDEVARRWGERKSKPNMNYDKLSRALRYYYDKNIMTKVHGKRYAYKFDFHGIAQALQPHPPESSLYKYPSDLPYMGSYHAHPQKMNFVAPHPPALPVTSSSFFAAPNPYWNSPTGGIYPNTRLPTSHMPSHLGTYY
# In short: as §1
# ELF1 = ELF1 (Homo sapiens, UniProt P32519 1-619)
# In short: as §1
# EHF = target: T5, EHF (Homo sapiens, UniProt Q9NZC4 1-300)
# T5 sequence: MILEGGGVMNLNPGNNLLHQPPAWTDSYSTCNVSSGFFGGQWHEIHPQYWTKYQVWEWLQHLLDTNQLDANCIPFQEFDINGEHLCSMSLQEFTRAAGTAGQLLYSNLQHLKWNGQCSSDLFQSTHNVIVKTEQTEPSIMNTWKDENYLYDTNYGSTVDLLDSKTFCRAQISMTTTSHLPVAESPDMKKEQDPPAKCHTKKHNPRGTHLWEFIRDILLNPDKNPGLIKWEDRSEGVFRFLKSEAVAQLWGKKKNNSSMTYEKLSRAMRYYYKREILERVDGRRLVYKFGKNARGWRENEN
# In short: as §1
# SPI1 = SPI1 (Homo sapiens, UniProt P17947 1-270)
# In short: as §1
# SPIB = SPIB (Homo sapiens, UniProt Q01892 1-262)
# In short: as §1
# ELK3 = target: T6, ELK3 (Homo sapiens, UniProt P41970 1-407)
# T6 sequence: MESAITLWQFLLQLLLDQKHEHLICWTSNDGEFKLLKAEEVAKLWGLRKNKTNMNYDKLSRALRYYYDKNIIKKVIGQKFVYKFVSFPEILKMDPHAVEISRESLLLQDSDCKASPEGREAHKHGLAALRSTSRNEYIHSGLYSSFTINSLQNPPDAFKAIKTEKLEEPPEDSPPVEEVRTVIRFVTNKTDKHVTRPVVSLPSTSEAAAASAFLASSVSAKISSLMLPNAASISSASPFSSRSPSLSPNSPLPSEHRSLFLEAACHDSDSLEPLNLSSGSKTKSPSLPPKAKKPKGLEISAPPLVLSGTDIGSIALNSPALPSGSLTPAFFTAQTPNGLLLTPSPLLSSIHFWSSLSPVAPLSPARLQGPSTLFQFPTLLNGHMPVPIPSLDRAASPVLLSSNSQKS
# In short: as §1
# Sequence of ELF1 (P32519 whole entry): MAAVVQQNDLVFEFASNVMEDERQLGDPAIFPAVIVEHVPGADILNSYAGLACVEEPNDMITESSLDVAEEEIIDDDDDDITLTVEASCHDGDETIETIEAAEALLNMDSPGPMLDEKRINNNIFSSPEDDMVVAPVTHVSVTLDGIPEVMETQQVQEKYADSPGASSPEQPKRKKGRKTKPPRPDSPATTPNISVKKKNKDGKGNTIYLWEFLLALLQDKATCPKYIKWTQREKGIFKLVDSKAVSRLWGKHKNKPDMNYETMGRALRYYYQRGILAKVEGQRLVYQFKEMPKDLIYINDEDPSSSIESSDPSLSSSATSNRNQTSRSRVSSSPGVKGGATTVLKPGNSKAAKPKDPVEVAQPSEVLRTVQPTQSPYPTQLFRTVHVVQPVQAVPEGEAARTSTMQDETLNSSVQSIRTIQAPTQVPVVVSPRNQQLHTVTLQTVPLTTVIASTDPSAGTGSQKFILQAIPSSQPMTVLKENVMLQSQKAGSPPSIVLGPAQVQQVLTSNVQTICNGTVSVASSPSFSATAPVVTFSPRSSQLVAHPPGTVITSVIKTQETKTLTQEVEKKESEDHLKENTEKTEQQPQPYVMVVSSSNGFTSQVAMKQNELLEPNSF
# Sequence of SPIB (Q01892 whole entry): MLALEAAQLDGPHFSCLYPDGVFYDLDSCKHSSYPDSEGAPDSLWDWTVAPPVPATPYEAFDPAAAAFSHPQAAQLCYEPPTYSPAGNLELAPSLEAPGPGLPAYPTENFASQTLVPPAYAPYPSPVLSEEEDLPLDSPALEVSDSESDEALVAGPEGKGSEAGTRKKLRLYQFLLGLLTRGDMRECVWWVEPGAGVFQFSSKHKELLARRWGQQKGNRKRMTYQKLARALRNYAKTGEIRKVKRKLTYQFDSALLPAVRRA
sequence,measurement,setting,value
CGTAAT,binding signal,FLI1,"1.19 fold enrichment (6-mer frequency, TF over GST control)"
same,binding signal,ELK1,"1.14 fold enrichment (6-mer frequency, TF over GST control)"
same,binding signal,GABPA,"1.13 fold enrichment (6-mer frequency, TF over GST control)"
same,binding signal,ERG,"1.19 fold enrichment (6-mer frequency, TF over GST control)"
same,binding signal,ELF1,"1.18 fold enrichment (6-mer frequency, TF over GST control)"
same,binding signal,EHF,"1.13 fold enrichment (6-mer frequency, TF over GST control)"
same,binding signal,SPI1,"1.16 fold enrichment (6-mer frequency, TF over GST control)"
same,binding signal,SPIB,"1.19 fold enrichment (6-mer frequency, TF over GST control)"
same,binding signal,ELK3,"1.04 fold enrichment (6-mer frequency, TF over GST control)"

# From PMC7862700, “An all-to-all approach to the identification of sequence-specific readers for epigenetic DNA modifications on cytosine”
